PubChem BioAssay
Values without a mark were called inactive. For some of these results: Results with a measured potency or affinity are listed apart. Activity calls are given as the source filed them. Unless noted, the rule behind the calls is not given here.

Legend:
[1] = antimalarial activity against Dd2 strain (AID 2302;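 active = growth inhibition above 50% at the single 2 µM test dose, taken to imply half-maximal potency below 2 µM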;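 note: 0% = DMSO untreated growth and 100% = chloroquine plus artemisinin killed control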); details: P. falciparum Dd2 in RBCs, LDH growth readout, 72 h; at 2 µM; hits give high values
[2] = HepG2 cytotoxicity, primary screen, cytotoxicity control for P. falciparum antimalarial project, cell-based, ATP luminescence (AID 2303;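 active = inhibition above 50%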;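 note: 0% = DMSO wells and 100% = digitonin-killed cells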); details: HepG2 viability, 24-48 h, at 10 µM, hits give high values
[3] = molecular target: L-lactate dehydrogenase (Plasmodium falciparum (isolate CDC / Honduras)) (UniProt Q27743); test: PfLDH activity inhibition – cell lysate, 3D7 strain, counter-screen for P. falciparum growth inhibition project (AID 2304);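 note: 0% = vehicle and 100% = reference inhibitor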; details: P. falciparum 3D7 crude extract, LDH APAD/NBT absorbance; at 2 µM; hits give high values
Sequence of L-lactate dehydrogenase (Plasmodium falciparum (isolate CDC / Honduras)) (Q27743 whole entry, looked up): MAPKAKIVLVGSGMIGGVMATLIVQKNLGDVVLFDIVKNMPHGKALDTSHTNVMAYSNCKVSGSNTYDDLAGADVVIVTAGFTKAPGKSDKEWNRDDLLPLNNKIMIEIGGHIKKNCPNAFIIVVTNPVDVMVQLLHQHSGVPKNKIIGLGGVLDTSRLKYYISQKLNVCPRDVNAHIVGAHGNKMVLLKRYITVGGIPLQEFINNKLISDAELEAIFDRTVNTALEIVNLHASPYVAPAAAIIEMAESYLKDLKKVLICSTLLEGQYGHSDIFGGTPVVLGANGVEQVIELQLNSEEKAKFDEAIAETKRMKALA

[4] = inhibition of 3D7 malaria parasite growth – strain 3D7 (AID 2306);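 note: 0% = DMSO wells and 100% = chloroquine plus artemisinin control wells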; details: P. falciparum 3D7 erythrocytic growth, LDH absorbance, 72 h; at 2 µM; hits give high values
[5] = molecular target: Calcium-dependent protein kinase 1 (Plasmodium falciparum (isolate 3D7)) (UniProt P62344); test: PfCDPK1 kinase inhibitors, biochemical, TCAMS library (AID 1159585; cut-off not given, nearly all actives have IC50 up to about 0.98 µM;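 note: inhibitors leave more ATP so luminescence rises with inhibition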); details: recombinant PfCDPK1, Kinase-Glo ATP depletion luminescence
Sequence of Calcium-dependent protein kinase 1 (Plasmodium falciparum (isolate 3D7)) (P62344 whole entry, looked up): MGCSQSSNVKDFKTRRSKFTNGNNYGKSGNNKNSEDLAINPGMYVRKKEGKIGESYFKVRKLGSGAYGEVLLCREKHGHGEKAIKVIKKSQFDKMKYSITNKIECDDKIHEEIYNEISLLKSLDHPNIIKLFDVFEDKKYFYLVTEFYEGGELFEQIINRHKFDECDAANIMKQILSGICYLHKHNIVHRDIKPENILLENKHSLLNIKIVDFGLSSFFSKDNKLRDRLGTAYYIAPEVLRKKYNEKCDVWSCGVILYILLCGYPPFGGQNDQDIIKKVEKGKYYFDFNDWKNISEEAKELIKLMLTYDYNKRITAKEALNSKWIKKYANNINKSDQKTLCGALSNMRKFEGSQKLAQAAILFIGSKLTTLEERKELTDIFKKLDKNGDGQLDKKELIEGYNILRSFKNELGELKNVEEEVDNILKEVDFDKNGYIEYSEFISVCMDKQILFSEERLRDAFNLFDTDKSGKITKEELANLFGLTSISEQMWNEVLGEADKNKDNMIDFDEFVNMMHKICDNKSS

[6] = molecular target: Plasmodium falciparum protein kinase 6 (PK6, PF3D7_1337100) (UniProt Q8IDW1); test: PfPK6 kinase inhibitors, biochemical, TCAMS library (AID 1159586); details: recombinant PfPK6, Kinase-Glo ATP depletion luminescence
Sequence of Plasmodium falciparum protein kinase 6 (PK6, PF3D7_1337100) (Q8IDW1 1-305): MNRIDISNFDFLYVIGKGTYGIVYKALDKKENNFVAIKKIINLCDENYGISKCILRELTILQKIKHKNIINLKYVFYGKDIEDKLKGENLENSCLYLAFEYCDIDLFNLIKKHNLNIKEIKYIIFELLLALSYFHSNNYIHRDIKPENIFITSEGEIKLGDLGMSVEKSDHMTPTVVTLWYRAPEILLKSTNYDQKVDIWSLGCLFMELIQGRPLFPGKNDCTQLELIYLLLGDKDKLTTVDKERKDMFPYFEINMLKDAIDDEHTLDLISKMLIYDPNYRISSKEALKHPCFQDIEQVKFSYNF

[7] = molecular target: Protein kinase 7 (PK7), Plasmodium falciparum 3D7 (PF3D7_0213400) (UniProt Q7YTF7); test: inhibition of Plasmodium PK7 catalytic activity – biochemical, TCAMS antimalarial set, Kinase-Glo luminescence (AID 1159587); details: recombinant PfPK7, Kinase-Glo ATP depletion luminescence
Sequence of Protein kinase 7 (PK7), Plasmodium falciparum 3D7 (PF3D7_0213400) (Q7YTF7 1-343): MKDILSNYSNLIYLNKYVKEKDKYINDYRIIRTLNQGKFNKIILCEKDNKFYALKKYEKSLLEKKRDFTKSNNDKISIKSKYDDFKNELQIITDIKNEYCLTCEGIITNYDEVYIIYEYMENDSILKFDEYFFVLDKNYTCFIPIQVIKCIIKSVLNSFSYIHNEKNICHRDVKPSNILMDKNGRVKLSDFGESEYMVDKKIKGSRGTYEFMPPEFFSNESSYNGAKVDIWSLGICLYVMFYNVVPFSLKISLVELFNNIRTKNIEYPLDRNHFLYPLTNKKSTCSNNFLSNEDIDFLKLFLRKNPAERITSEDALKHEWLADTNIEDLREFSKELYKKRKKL

[8] = molecular target: Calcium-dependent protein kinase 4 (Plasmodium falciparum (isolate 3D7)) (UniProt Q8IBS5); test: PfCDPK4 kinase inhibitors, biochemical, TCAMS library (AID 1159588; cut-off not given, nearly all actives have IC50 up to about 0.91 µM); details: recombinant PfCDPK4, Kinase-Glo ATP depletion luminescence
Sequence of Calcium-dependent protein kinase 4 (Plasmodium falciparum (isolate 3D7)) (Q8IBS5 whole entry, looked up): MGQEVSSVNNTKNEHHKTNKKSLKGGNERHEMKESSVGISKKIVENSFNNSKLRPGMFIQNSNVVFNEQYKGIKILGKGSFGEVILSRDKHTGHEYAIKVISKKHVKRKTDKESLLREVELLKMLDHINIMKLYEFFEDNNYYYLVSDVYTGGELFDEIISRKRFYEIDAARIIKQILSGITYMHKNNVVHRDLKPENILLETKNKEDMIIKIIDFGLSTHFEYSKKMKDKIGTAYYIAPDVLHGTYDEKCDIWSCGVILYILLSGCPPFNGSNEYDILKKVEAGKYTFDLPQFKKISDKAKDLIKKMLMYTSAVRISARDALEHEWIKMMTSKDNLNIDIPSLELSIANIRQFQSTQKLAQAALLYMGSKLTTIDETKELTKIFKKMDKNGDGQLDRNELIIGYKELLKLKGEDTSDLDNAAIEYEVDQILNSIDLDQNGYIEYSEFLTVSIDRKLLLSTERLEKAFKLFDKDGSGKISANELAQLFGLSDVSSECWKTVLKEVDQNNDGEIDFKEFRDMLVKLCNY

With `O=C(NCCCCN1CCC(c2nc3ccccc3s2)CC1)c1cc2ccccc2[nH]1` the growth inhibition [1] was 64% (active), the inhibition [2] was 43% and the inhibition [3] was -5%. For the same compound, the growth inhibition [4] was 86% (active), the outcome [5] was “inactive” and the outcome [6] was “inactive”. For the same compound, the outcome [7] was “inactive” and the outcome [8] was “inactive”.
With `CN(C)CCCN1CCN(Cc2ccc(-c3ccc(-c4nc5ccccc5[nH]4)s3)cc2)CC1` the growth inhibition [1] was 100% (active), the inhibition [2] was 19% and the inhibition [3] was 4%. For the same compound, the growth inhibition [4] was 102% (active), the outcome [5] was “inactive” and the outcome [6] was “inactive”. The outcome [7] was “inactive” and the outcome [8] was “inactive”.
In the case of `O=C(NCCN1CCCC1)c1cccc(-c2ccc(-c3nc4ccc(F)cc4[nH]3)cc2)c1`, the growth inhibition [1] is reported as 85% (active), the inhibition [2] is reported as 33% and the inhibition [3] is reported as -3%. The growth inhibition [4] was 99% (active), the outcome [5] was “inactive” and the outcome [6] was “inactive”. For the same compound, the outcome [7] was “inactive” and the outcome [8] was “inactive”.
For `CS(=O)(=O)N(c1ccc(F)cc1)c1cc(C(=O)N[C@@H](Cc2ccccc2)[C@H](O)CNCc2cccc(C(F)(F)F)c2)cc(N2CCCC2=O)c1`, the growth inhibition [1] was 65% (active), the inhibition [2] was -4% and the inhibition [3] was -1%. For the same compound, the growth inhibition [4] was 91% (active), the outcome [5] was “inactive” and the outcome [6] was “inactive”. For the same compound, the outcome [7] was “inactive” and the outcome [8] was “inactive”.
`O=C(NCCCCN1CCC(O)(c2ccc(Cl)cc2)CC1)c1ccc(Br)cc1` showed a growth inhibition [1] of 48%, an inhibition [2] of 41% and an inhibition [3] of 4%. The growth inhibition [4] was 82% (active), the outcome [5] was “inactive” and the outcome [6] was “inactive”. For the same compound, the outcome [7] was “inactive” and the outcome [8] was “inactive”.
In the case of `NC(=O)COc1c(C2CCN(CCCCNC(=O)c3ccc(-c4ccc(Cl)cc4)c(O)c3)CC2)ccc2c1CCCC2`, the growth inhibition [1] is reported as 72% (active), the inhibition [2] is reported as 97% (active) and the inhibition [3] is reported as 4%. For the same compound, the growth inhibition [4] was 101% (active), the outcome [5] was “inactive” and the outcome [6] was “inactive”. The outcome [7] was “inactive” and the outcome [8] was “inactive”.
`CC(CN)OCn1cnc2c(N)ncnc21` (stereo not given) gave a growth inhibition [1] of 3%, an inhibition [2] of 17% and an inhibition [3] of 4%. For the same compound, the growth inhibition [4] was 95% (active), the outcome [5] was “inactive” and the outcome [6] was “inactive”. The outcome [7] was “inactive” and the outcome [8] was “inactive”.
`CC(=O)c1ccc(N2CCN(C(=O)Nc3ccc(Cl)cc3)CC2)cc1` gave a growth inhibition [1] of 0%, an inhibition [2] of 4% and an inhibition [3] of 0%. The growth inhibition [4] was 97% (active), the outcome [5] was “inactive” and the outcome [6] was “inactive”. For the same compound, the outcome [7] was “inactive” and the outcome [8] was “inactive”.
Compound `CN(C)CC(=O)Nc1ccc(Nc2nccc(NCC(O)c3ccccc3)n2)cc1` (stereo not given) has a growth inhibition [1] of 2%, an inhibition [2] of -2% and an inhibition [3] of -4%. For the same compound, the growth inhibition [4] was 95% (active), the outcome [5] was “inactive” and the outcome [6] was “inactive”. For the same compound, the outcome [7] was “inactive” and the outcome [8] was “inactive”.
With `CC(C)(C)c1ccc(CNC(=O)c2ccc(-c3nc4ccc(Cl)cc4[nH]3)cc2)cc1` the growth inhibition [1] was 2%, the inhibition [2] was 14% and the inhibition [3] was -2%. For the same compound, the growth inhibition [4] was 93% (active), the outcome [5] was “inactive” and the outcome [6] was “inactive”. For the same compound, the outcome [7] was “inactive” and the outcome [8] was “inactive”.
In the case of `O=C(/C=C/c1ccc(Cl)c(Cl)c1)NCCCCCN1CCCN(C(=O)Nc2cc(Cl)nc(Cl)c2)CC1`, the growth inhibition [1] is reported as 3%, the inhibition [2] is reported as 8% and the inhibition [3] is reported as -1%. The growth inhibition [4] was 103% (active), the outcome [5] was “inactive” and the outcome [6] was “inactive”. For the same compound, the outcome [7] was “inactive” and the outcome [8] was “inactive”.
`CN(C)c1ccc(CN2CCC(CNC(=O)c3cc(-c4cccc(C(F)(F)F)c4)cs3)C2)cc1` (stereo not given) gave a growth inhibition [1] of 34%, an inhibition [2] of 39% and an inhibition [3] of 0%. The growth inhibition [4] was 96% (active), the outcome [5] was “inactive” and the outcome [6] was “inactive”. The outcome [7] was “inactive” and the outcome [8] was “inactive”.
With `Cc1cccc2[nH]c(-c3ccc(-c4cccc(C(=O)N5CCCCC5C(C)O)c4)s3)nc12` (stereo not given) the growth inhibition [1] was 53% (active), the inhibition [2] was 27% and the inhibition [3] was -1%. The growth inhibition [4] was 101% (active), the outcome [5] was “inactive” and the outcome [6] was “inactive”. The outcome [7] was “inactive” and the outcome [8] was “inactive”.
Compound `CN1C(C)(C)CC(NC(=O)c2ccc(-c3cc4cc(Cl)c(Cl)cc4[nH]3)o2)CC1(C)C` has a growth inhibition [1] of 43%, an inhibition [2] of 21% and an inhibition [3] of -4%. For the same compound, the growth inhibition [4] was 101% (active), the outcome [5] was “inactive” and the outcome [6] was “inactive”. For the same compound, the outcome [7] was “inactive” and the outcome [8] was “inactive”.
`Cc1cc(N[C@@H](Cc2ccccc2)C(=O)NC2CCCC2)nc(NCCCOC(C)C)n1` gave a growth inhibition [1] of 43%, an inhibition [2] of -4% and an inhibition [3] of -3%. For the same compound, the growth inhibition [4] was 92% (active), the outcome [5] was “inactive” and the outcome [6] was “inactive”. For the same compound, the outcome [7] was “inactive” and the outcome [8] was “inactive”.
With `O=C(NCc1ccccc1)Nc1ccc(-c2cccc(-c3nc4ccc(C(F)(F)F)cc4[nH]3)c2)cc1` the growth inhibition [1] was 23%, the inhibition [2] was 56% (active) and the inhibition [3] was -1%. For the same compound, the growth inhibition [4] was 97% (active), the outcome [5] was “inactive” and the outcome [6] was “inactive”. The outcome [7] was “inactive” and the outcome [8] was “inactive”.
With `Cc1cc(NC(=O)NCCN2CCC(NS(=O)(=O)c3ccc(Br)cc3)C2)c2ccccc2n1` (stereo not given) the growth inhibition [1] was 51% (active), the inhibition [2] was 9% and the inhibition [3] was 0%. For the same compound, the growth inhibition [4] was 99% (active), the outcome [5] was “inactive” and the outcome [6] was “inactive”. The outcome [7] was “inactive” and the outcome [8] was “inactive”.
In the case of `CN1CCc2ccc(NC(=O)Nc3cccc(C(=O)c4ccccc4)c3)cc2C1`, the growth inhibition [1] is reported as 16%, the inhibition [2] is reported as 11% and the inhibition [3] is reported as -1%. The growth inhibition [4] was 83% (active), the outcome [5] was “inactive” and the outcome [6] was “inactive”. For the same compound, the outcome [7] was “inactive” and the outcome [8] was “inactive”.
`COc1ccc2ncc(F)c(CCN3CCC(NCc4cnc5c(c4)NC(=O)CS5)CC3)c2c1` showed a growth inhibition [1] of 16%, an inhibition [2] of 16% and an inhibition [3] of 3%. The growth inhibition [4] was 99% (active), the outcome [5] was “inactive” and the outcome [6] was “inactive”. For the same compound, the outcome [7] was “inactive” and the outcome [8] was “inactive”.
For `CN(C)CCCN1CCN(C(=O)c2cc3cc(-c4ccccc4)ccc3n2S(=O)(=O)c2ccccc2)CC1`, the growth inhibition [1] was 94% (active), the inhibition [2] was 32% and the inhibition [3] was 4%. The growth inhibition [4] was 101% (active), the outcome [5] was “inactive” and the outcome [6] was “inactive”. The outcome [7] was “inactive” and the outcome [8] was “inactive”.
